{
  "source": "PubChem BioAssay",
  "note": "Inconclusive results are not listed. Active and inactive are the calls of the source. Unless noted, the limit is not given here; nearly all actives have AC50 up to about 27 µM.",
  "data": [
    {"experiment": "viability loss in pontine glioma line – cell-based, SU-DIPG-XIII, MIPE4.0, CellTiter-Glo, qHTS, dose response (AID 1347061; cut-off not given, nearly all actives have AC50 up to about 37 µM;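 also: cells exposed to compound for 48 hours before readout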)", "conditions": "CellTiter-Glo ATP luminescence", "values": [
      {"smiles": "Cc1cc(=O)c2c(O)c3c(O)cc(=O)c4c3c3c(cc(O)c1c23)C(C)(C)C=4O", "AC50": "11.8 µM (active)"},
      {"smiles": "CC(C)OC(=O)OCOP(=O)(CO[C@H](C)Cn1cnc2c(N)ncnc21)OCOC(=O)OC(C)C", "outcome": "inactive"},
      {"smiles": "CC(=O)N[C@H]1[C@H]([C@H](O)[C@H](O)CO)OC(C(=O)O)=C[C@@H]1N=C(N)N", "outcome": "inactive"},
      {"smiles": "Cc1ccc(C(=O)c2cc(O)c(O)c([N+](=O)[O-])c2)cc1", "outcome": "inactive"},
      {"smiles": "Cc1nnc(C(=O)NC(C)(C)c2nc(C(=O)NCc3ccc(F)cc3)c(O)c(=O)n2C)o1", "outcome": "inactive"},
      {"smiles": "Cc1ccccc1C(=O)Nc1ccc(C(=O)N2CCCC(O)c3cc(Cl)ccc32)c(C)c1", "note": "(configuration not stated)", "outcome": "inactive"},
      {"smiles": "COc1ccc2cccc(CCNC(C)=O)c2c1", "outcome": "inactive"},
      {"smiles": "C[C@]12CCC(=O)C=C1[C@@H]1C[C@@H]1[C@H]1[C@@H]3[C@@H]4C[C@@H]4[C@@]4(CCC(=O)O4)[C@@]3(C)CC[C@@H]12", "outcome": "inactive"},
      {"smiles": "CC1(C)CCC(C)(C)c2cc(NC(=O)c3ccc(C(=O)O)cc3)ccc21", "AC50": "23.5 µM (active)"},
      {"smiles": "CC(=O)OCC(=O)[C@@]12N=C(C)O[C@@H]1C[C@H]1[C@@H]3CCC4=CC(=O)C=C[C@]4(C)[C@H]3[C@@H](O)C[C@@]12C", "outcome": "inactive"},
      {"smiles": "O=P(O)(O)C(O)(Cn1ccnc1)P(=O)(O)O", "outcome": "inactive"},
      {"smiles": "O=c1cc(O)c(Cl)c[nH]1", "outcome": "inactive"},
      {"smiles": "CC(C)(C)C(=O)Oc1ccc(S(=O)(=O)Nc2ccccc2C(=O)NCC(=O)O)cc1", "outcome": "inactive"},
      {"smiles": "N[C@@H](Cc1c[nH]c2ccc(O)cc12)C(=O)O", "outcome": "inactive"},
      {"smiles": "CCCCN(CCCC)CC(O)c1cc(Cl)cc2c1-c1ccc(Cl)cc1/C2=C/c1ccc(Cl)cc1", "note": "(configuration not stated)", "outcome": "inactive"},
      {"smiles": "N#Cc1c(N(CC(=O)O)CC(=O)O)sc(C(=O)O)c1CC(=O)O", "outcome": "inactive"},
      {"smiles": "N=C(N)c1ccc2cc(OC(=O)c3ccc(N=C(N)N)cc3)ccc2c1", "outcome": "inactive"},
      {"smiles": "COC(c1ccccc1)(c1ccccc1)[C@H](Oc1nc(C)cc(C)n1)C(=O)O", "outcome": "inactive"},
      {"smiles": "NC(=O)c1ncn([C@@H]2O[C@H](CO)[C@@H](O)[C@H]2O)c1N", "outcome": "inactive"},
      {"smiles": "c1cnc2cc3c(cc2n1)C1CNCC3C1", "outcome": "inactive"},
      {"smiles": "CC(C(=O)O)c1ccc2c(c1)CC(=O)c1ccccc1S2", "note": "(configuration not stated)", "AC50": "0.0059 µM (active)"},
      {"smiles": "CCCCc1oc2ccc(NS(C)(=O)=O)cc2c1C(=O)c1ccc(OCCCN(CCCC)CCCC)cc1", "AC50": "18.7 µM (active)"}
    ]},
    {"experiment": "viability loss in pontine glioma line – cell-based, JHH-DIPG-1, MIPE4.0, CellTiter-Glo, qHTS, dose response (AID 1347062);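 as to AC50: cells exposed to compound for two days before readout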", "conditions": "JHH-DIPG-1 viability, CellTiter-Glo ATP luminescence", "values": [
      {"smiles": "Cc1cc(=O)c2c(O)c3c(O)cc(=O)c4c3c3c(cc(O)c1c23)C(C)(C)C=4O", "AC50": "743 nM (active)"},
      {"smiles": "CC(C)OC(=O)OCOP(=O)(CO[C@H](C)Cn1cnc2c(N)ncnc21)OCOC(=O)OC(C)C", "outcome": "inactive"},
      {"smiles": "O=C(O)c1ccc(-n2nc(-c3ccccc3O)nc2-c2ccccc2O)cc1", "outcome": "inactive"},
      {"smiles": "COc1ccc(-c2ccc3cc(C(=O)O)ccc3c2)cc1C12CC3CC(CC(C3)C1)C2", "outcome": "inactive"},
      {"smiles": "COCCCN1CCC(NC(=O)c2cc(Cl)c(N)c3c2OCC3)CC1", "outcome": "inactive"},
      {"smiles": "CCOC(=O)c1c(C)n(C)c2ccc(O)cc12", "outcome": "inactive"},
      {"smiles": "NCCCC(N)(C(=O)O)C(F)F", "note": "(configuration not stated)", "outcome": "inactive"},
      {"smiles": "CC(=O)N[C@H]1[C@H]([C@H](O)[C@H](O)CO)OC(C(=O)O)=C[C@@H]1N=C(N)N", "outcome": "inactive"},
      {"smiles": "C=CC(=O)Nc1cc2c(Nc3ccc(F)c(Cl)c3)ncnc2cc1OCCCN1CCOCC1", "AC50": "18700 nM (active)"},
      {"smiles": "Cc1ccc(C(=O)c2cc(O)c(O)c([N+](=O)[O-])c2)cc1", "outcome": "inactive"},
      {"smiles": "COc1ccc2cccc(CCNC(C)=O)c2c1", "outcome": "inactive"},
      {"smiles": "C[C@]12CCC(=O)C=C1[C@@H]1C[C@@H]1[C@H]1[C@@H]3[C@@H]4C[C@@H]4[C@@]4(CCC(=O)O4)[C@@]3(C)CC[C@@H]12", "outcome": "inactive"},
      {"smiles": "CCC1=C[C@@H]2CN(C1)Cc1c([nH]c3ccccc13)[C@@](C(=O)OC)(c1cc3c(cc1OC)N(C)[C@H]1[C@@](O)(C(=O)OC)[C@H](OC(C)=O)[C@]4(CC)C=CCN5CC[C@]31[C@@H]54)C2", "AC50": "13.2 nM (active)"},
      {"smiles": "CC1(C)CCC(C)(C)c2cc(NC(=O)c3ccc(C(=O)O)cc3)ccc21", "outcome": "inactive"},
      {"smiles": "Cc1ccc(Nc2nccc(N(C)c3ccc4c(C)n(C)nc4c3)n2)cc1S(N)(=O)=O", "outcome": "inactive"},
      {"smiles": "CCOC(=O)c1ccc(C#Cc2ccc3c(c2)C(C)(C)CCS3)nc1", "outcome": "inactive"},
      {"smiles": "CC(=O)OCC(=O)[C@@]12N=C(C)O[C@@H]1C[C@H]1[C@@H]3CCC4=CC(=O)C=C[C@]4(C)[C@H]3[C@@H](O)C[C@@]12C", "outcome": "inactive"},
      {"smiles": "O=P(O)(O)C(O)(Cn1ccnc1)P(=O)(O)O", "outcome": "inactive"},
      {"smiles": "CC(C)(C)C(=O)Oc1ccc(S(=O)(=O)Nc2ccccc2C(=O)NCC(=O)O)cc1", "outcome": "inactive"},
      {"smiles": "CCCCN(CCCC)CC(O)c1cc(Cl)cc2c1-c1ccc(Cl)cc1/C2=C/c1ccc(Cl)cc1", "note": "(configuration not stated)", "outcome": "inactive"},
      {"smiles": "N=C(N)c1ccc2cc(OC(=O)c3ccc(N=C(N)N)cc3)ccc2c1", "outcome": "inactive"},
      {"smiles": "COC(c1ccccc1)(c1ccccc1)[C@H](Oc1nc(C)cc(C)n1)C(=O)O", "outcome": "inactive"},
      {"smiles": "NC(=O)c1ncn([C@@H]2O[C@H](CO)[C@@H](O)[C@H]2O)c1N", "outcome": "inactive"},
      {"smiles": "CN(C)C(=O)COC(=O)Cc1ccc(OC(=O)c2ccc(N=C(N)N)cc2)cc1", "outcome": "inactive"},
      {"smiles": "CC(C)C[C@H](NC(=O)[C@H](CCc1ccccc1)NC(=O)CN1CCOCC1)C(=O)N[C@@H](Cc1ccccc1)C(=O)N[C@@H](CC(C)C)C(=O)[C@@]1(C)CO1", "AC50": "18.7 nM (active)"}
    ]}
  ]
}
